We go through one compound from PubChem BioAssay AID489017 (The Scripps Research Institute Molecular Screening Center, 2010).

Unmarked numbers belong to inactive results. The rule behind the calls is not given here.

For this test, the system named is Potassium Channel [KATP]. Kind of test: off-target binding and CYP450 inhibition panel, profiling panel, selectivity assay for S1P4 antagonist project, biochemical, Ricerca HitProfilingScreen (AID 489017). Conditions: Ricerca receptor/enzyme binding panel plus CYP450, at 10 µM, stronger effect = higher value.

Take `CCc1cccc(CC)c1NC(=O)c1ccc(-c2cc(Cl)ccc2Cl)o1`: the inhibition (usually how much of the control response was suppressed) was 14%.
